This is an account of results in PubChem BioAssay (Tox21).

“And” between values parts separate entries of the source, which are not always exact repeats. Equal entries are not always repeated. Results filed as inconclusive are left out. A call without a number means that no potency is given here. The source holds several records for some structures; these can differ, active in one and inactive in another. The source made the active and inactive calls. The call rests on the fitted dose curve; in most records, active means well fitted activation curve with a large enough effect in the repeat runs; inconclusive means weak or mixed curves; inactive means flat fitted curve, though single readings scatter.
Potency means the concentration at half of the fitted maximal effect.

The nature of this test: A CellTox Green Cytotoxicity Assay to monitor cytotoxicity in HepG2 cells - 8 hour (AID 1224890). Further: nearly all actives have a fitted effect of over 45% in size. Particulars: CellTox Green fluorescence; series mostly up to 76.8 µM. The text has this:
National Center for Advancing Translational Sciences [NCATS]
NIH Chemical Genomics Center [NCGC]
U.S. Environmental Protection Agency [EPA]
National Institutes of Environmental Health Sciences [NIEHS]
National Toxicology Program [NTP]
Cell-based models are critical for drug discovery. Determining the natural cytotoxic effects resulting from test compounds is an essential research activity. A CellTox Green Cytotoxicity Assay to monitor cytotoxicity in real time of continues cell culture during 40 hours of the compound treatment was used to screen Tox21 10K library compounds in HepG2 cells. CellTox Green Cytotoxicity Assay is a nonlytic, homogeneous, biofluorescent method to measure cytotoxicity in cell culture after experimental manipulation. The assay system uses a proprietary asymmetric cyanine dye that is excluded from viable cells but preferentially stains the dead cell's DNA. […] Viable cells produce no appreciable increases in fluorescence. Therefore, the fluorescence signal produced by the binding interaction with dead cell DNA is proportional to cytotoxicity.
The mixture of HepG2 cell suspension and reagents were dispensed at 600cells/6 ul/well in 1536-well tissue culture treated black solid bottom plates using a Multidrop dispenser. After the assay plates were incubated at a 37 C/5% CO2 incubator for 5 hours, 23 nL of compounds dissolved in DMSO, positive and negative controls was transferred to the assay plate by a pintool work station. The plates were incubated at 37 C for 40 hours. The fluorescence intensity were measured at 0h, 8h, 16h, 24h, 32h and 40h time points using ViewLux plate reader during compound treatment.
`O=C(O)CC(O)(CC(=O)O)C(=O)O`: the Potency entry is “inactive”. As for `O=C(O)C(Cl)(Cl)Cl`, the entry is “inactive”; as for `CCCC[N+]1(C)CCCCC1`, “inactive”.

Turning to `C[C@]12CCC(=O)C=C1CC[C@@H]1[C@@H]2CC[C@]2(C)C(=O)CC[C@@H]12`, the Potency entry is “inactive”. Regarding `O=c1nc(O)n(Cl)c(=O)n1Cl`, the Potency result was “inactive”. As for `OCCOc1ccccc1`, the entry is “inactive”; as for `CCCn1cc[n+](C)c1`, “inactive”. `CC[N+]1(C)CCCC1`: the Potency result is “inactive”.

For `CC[N+](CC)(CC)CC`, the Potency result is “inactive”. Turning to `C1CCC(NC2CCCCC2)CC1`, the Potency entry was “inactive”. For the compound `CCCCn1cc[n+](C)c1C`, the Potency entry is “inactive”.

As to `COCC(=O)N(c1c(C)cccc1C)C(C)C(=O)OC` (stereo not given), the Potency result was “inactive”.

In the case of `CCCCCCCCCCCCn1cc[n+](C)c1`, the Potency was 44 µM (active) and inactive. As for `C=CCOC(Cn1ccnc1)c1ccc(Cl)cc1Cl` (stereo not given), the entry is “inactive”; as for `CCCCCC[n+]1ccccc1`, “inactive”; as for `O=C(O)c1nc(Cl)ccc1Cl`, “inactive”.

Consider `CCCC[n+]1cccc(C)c1`, for which the Potency entry was “inactive”.

For the compound `Nc1ccc(-c2ccc(N)c(Cl)c2)cc1Cl`, the Potency result was “inactive and 43.6 µM (active)”. As for `CCCCCCCCCCCC(=O)O`, the entry is “inactive”; as for `CC[n+]1ccccc1`, “inactive”; as for `Cc1cc(Cl)ccc1OCC(=O)O`, “inactive”. As for `CCC[N+]1(C)CCCCC1`, the entry is “inactive”. As to `CCCC[n+]1ccccc1C`, the Potency entry was “inactive”. As to `Nc1ccccc1`, the Potency entry is “inactive”. As for `Cc1cc(Cl)ccc1N`, the entry is “inactive and 43.6 µM (active)”; as for `CC(=O)O`, “inactive”; as for `CCCCCCCCCCn1cc[n+](C)c1`, “inactive”.

In the case of `O=C(O)C(Cl)Cl`, the Potency result was “inactive”.

As for `O=[N+]([O-])c1ccccc1O`, the Potency result was “inactive”. As for `N#CS`, the Potency entry was “inactive”. For `CCOP(=S)(OCC)Oc1ccc2c(C)c(Cl)c(=O)oc2c1`, the Potency result was “inactive”.

Regarding `CN(C)[C@@H]1C(=O)C(C(N)=O)=C(O)[C@@]2(O)C(=O)C3=C(O)c4c(O)cccc4[C@@](C)(O)[C@H]3[C@H](O)[C@@H]12`, the Potency result is “inactive”. As for `CC(Cl)(Cl)C(=O)O`, the entry is “inactive”; as for `Nc1ccc(-c2ccc(N)cc2)cc1`, “inactive”; as for `CC(=O)[O][Hg][c]1ccccc1`, 2.73 µM (active) and 2.19 µM (active) and 1.2 µM (active). As for `C[N+](C)(C)Cc1ccccc1`, the entry is “inactive”; as for `CCCCCCn1cc[n+](C)c1`, “inactive”; as for `Oc1ccccc1-c1ccccc1`, “inactive”. As for `COc1ccccc1N`, the entry is “inactive”; as for `CCCC[N+]1(C)CCCC1`, “inactive”.
